# In article PMC3795721, “Screening for Protein-DNA Interactions by Automatable DNA-Protein Interaction ELISA”:
# Target: AT4G31550 (Arabidopsis thaliana, UniProt Q9SV15 228-325)
# Assay: DPI-ELISA; DPI-ELISA, streptavidin 384-well plate, 1-2 pmol biotinylated dsDNA per well, crude native E. coli extract, anti-His detection; buffer as in Brand et al. [46],; high values mean tight binding
# Settings: tags: C-terminal His (pET-DEST42); label: 5' biotin on forward strand; dsDNA, one strand shown
# AT4G31550, sequence (Q9SV15 228-325): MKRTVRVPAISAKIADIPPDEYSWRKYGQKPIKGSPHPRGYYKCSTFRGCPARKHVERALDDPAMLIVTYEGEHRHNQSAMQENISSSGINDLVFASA
row,Sequence,binding signal
1,AAAAAATGGAAGGAGAGGGATGAAATAAAA,0.57 ± 0.156 absorbance
2,AAAAAATCGGGGATCCGGGCGGTTGCAAAA,0.665 ± 0.12 absorbance
3,AAAAAAGTGCACGACCCATTTATATAAAAA,0.5 ± 0.099 absorbance
4,AAAAAATCTGTTCTCGTTTCCCCTTCAAAA,0.805 ± 0.262 absorbance
5,AAAAAATTACGTTTGTATTTGTAAAA,0.555 ± 0.0636 absorbance
6,AAAAAAATGCGCCCTTTCTGACATAAAAAA,0.615 ± 0.106 absorbance
7,AAAAAAGTCCATAAACTAAATTGGATAAAA,0.525 ± 0.0495 absorbance
8,AAAAAAAAGAGCCTGGGGGTTCGCATAAAA,0.655 ± 0.0636 absorbance
9,AAAAAATGTTGTTGCTGTTGGTCCTAAAAA,0.695 ± 0.0778 absorbance
10,AAAAAACGCAACTCCGGATGTGGGGTAAAA,0.545 ± 0.0636 absorbance
11,AAAAAATTAGTCCTGATTCAATCTTCAAAA,0.755 ± 0.106 absorbance
12,AAAAAAAAGGACATTTTTTCTTTTTGAAAA,0.515 ± 0.0636 absorbance
13,AAAAAATTAATCCATGCTTATGTCTGAAAA,0.71 ± 0.184 absorbance
